These results are taken from PubChem BioAssay AID2330 (Broad Institute, 2010).

Structures are written as SMILES. Out of some 37,000 compounds screened, about 2,800 (7.6%) were called active. About 1% were inconclusive and are not listed. The entries come from a sample that favours actives as a whole. Unmarked numbers belong to inactive results. No stated cut-off is given here; in the data, active means inhibition above about 80%; inconclusive means no clear call, values can overlap the other calls; inactive means below that.

A short description of this experiment: NOMO-1 AML cell viability reduction, primary screen, STK33 inhibitor project, CellTiter-Glo luminescence (AID 2330). Particulars: NOMO-1 AML viability, 72 h, hits give high values, concentration not given here. On the technique in general: ATP-based viability assays read luminescence as a measure of living cells.
For `CN1C(=O)CC(c2ccccc2)C1=O` (configuration not stated), the inhibition (commonly the relative decrease from the control value, in per cent) is 14.7%. Take `Cc1cccc(C)c1NC(=O)C(C)N(c1ccc(Cl)cc1)S(C)(=O)=O` (configuration not stated): the inhibition was -16.6%. Under `Cc1noc(C)c1NC(=O)Nc1ccc2c(c1)C(=O)N([C@H](C)CO)C[C@H](C)[C@@H](CN(C)Cc1ccc3c(c1)OCO3)OCCCC[C@@H](C)O2` stands 0.0539%; under `COc1ccc(NC(=O)c2ccc(OCC(=O)Nc3ccccc3F)cc2)cc1Cl`, 19.2%; under `C[C@@H]1CN([C@H](C)CO)C(=O)c2cccc(NC(=O)NC3CCCCC3)c2O[C@H]1CN(C)Cc1ccc(C(F)(F)F)cc1`, 101% (active). Take `C[C@H]1CN([C@@H](C)CO)C(=O)c2cc(NC(=O)Nc3ccc4c(c3)OCO4)ccc2O[C@@H]1CN(C)Cc1ccc(Oc2ccccc2)cc1`: the inhibition is 102% (active).

Regarding `C[C@@H]1CN([C@H](C)CO)C(=O)Cc2cc(NC(=O)Nc3cccc4ccccc34)ccc2O[C@@H]1CN(C)Cc1ccc(C(F)(F)F)cc1`, the inhibition is 105% (active). Consider `O=C(CSc1nnc2c(n1)[nH]c1ccccc12)Nc1cccc(C(F)(F)F)c1`, for which the inhibition was 112% (active). As for `C[C@H]1CN([C@@H](C)CO)C(=O)c2cccc(NC(=O)CCCCCC(=O)Nc3ccccc3N)c2O[C@@H]1CN(C)S(=O)(=O)c1cn(C)cn1`, the inhibition is 5.62%.

In the case of `C[C@H](CO)N1C[C@H](C)[C@H](CN(C)Cc2ccc(C(F)(F)F)cc2)Oc2ccc(NS(=O)(=O)c3ccc(Cl)cc3)cc2C1=O`, the inhibition is 58.5%. Take `COc1ccccc1NC(=O)c1ccc(OCC(=O)O)cc1`: the inhibition is -18.7%. For the compound `C[C@@H]1CN([C@@H](C)CO)C(=O)c2cccc(NC(=O)Nc3ccccc3)c2O[C@H]1CN(C)Cc1ccccc1`, the inhibition was 117% (active). With `O=S(=O)(c1ccc(Cl)cc1)c1nc(-c2ccccc2F)oc1NCCN1CCOCC1`, the inhibition was 16.2%. On to `COc1ccc(S(=O)(=O)Nc2ccc3c(c2)C(=O)N([C@@H](C)CO)C[C@H](C)[C@@H](CN(C)Cc2ccc(C(F)(F)F)cc2)O3)cc1`, for which the inhibition was 33.8%.

As to `COc1cccc(-c2cc(C(F)(F)F)n3nc(C(=O)NCc4ccccn4)cc3n2)c1`, the inhibition is 12.5%. For `C[C@H](CO)N1C[C@H](C)[C@H](CN(C)S(=O)(=O)c2cn(C)cn2)Oc2c(NC(=O)c3ccncc3)cccc2C1=O`, the inhibition is 29.1%. With `O=C(NCc1cccnc1)c1cnn2c(C(F)F)cc(-c3ccccc3)nc12`, the inhibition is 11%. As for `COc1ccc(S(=O)(=O)N(C)C[C@H]2Oc3ccc(N(C)C)cc3C(=O)N([C@@H](C)CO)C[C@@H]2C)cc1`, the inhibition is 11.7%.

With `COc1cc(O)c2c(=O)c(O[C@@H]3O[C@@H](CO)[C@H](O)[C@H]3O[C@@H]3O[C@@H](C)[C@H](O)[C@@H](O)[C@H]3O)c(-c3ccc(O)cc3)oc2c1`, the inhibition was 16.7%. To `C[C@H]1CN([C@@H](C)CO)C(=O)Cc2cc(NC(=O)Nc3ccc4c(c3)OCO4)ccc2O[C@H]1CN(C)Cc1ccc(C(=O)Nc2ccccc2N)cc1` belongs 127% (active).

As to `C[C@@H]1CN([C@H](C)CO)C(=O)Cc2cc(NC(=O)c3ccncc3)ccc2O[C@@H]1CN(C)Cc1ccncc1`, the inhibition was -19.5%. Take `C[C@@H]1CN([C@@H](C)CO)C(=O)c2cccc(NS(=O)(=O)c3cccs3)c2O[C@H]1CN(C)Cc1ccncc1`: the inhibition was -14.5%. For `O=C(CN1C(=O)c2ccccc2S1(=O)=O)Nc1ccc(F)c(F)c1`, the inhibition was 36.7%. With `Cc1ccc2nc(-c3ccncc3)cc(C(=O)NCc3ccccn3)c2c1`, the inhibition was 53.9%. `C[C@@H]1CN([C@H](C)CO)C(=O)Cc2cc(NC(=O)Cc3ccccc3)ccc2O[C@@H]1CN(C)Cc1ccccc1`: the inhibition is -13.8%. For `COc1ccccc1NC(=O)c1ccc(OCC(=O)Nc2ccccc2F)cc1`, the inhibition was 2.43%. Take `Cc1ccc(S(=O)(=O)Nc2ccc3c(c2)C(=O)N([C@@H](C)CO)C[C@H](C)[C@@H](CN(C)Cc2ccc4c(c2)OCO4)O3)cc1`: the inhibition was 24.6%. For the compound `C[C@@H]1CN([C@H](C)CO)C(=O)c2cccc(NC(=O)C3CCOCC3)c2O[C@H]1CN(C)S(=O)(=O)c1ccc(Cl)cc1`, the inhibition was 7.24%.

With `CC(C)NC(=O)Nc1ccc2c(c1)CC(=O)N([C@H](C)CO)C[C@@H](C)[C@@H](CN(C)Cc1ccc(C(=O)Nc3ccccc3N)cc1)O2`, the inhibition was 60.7%. For the compound `C[C@@H]1CN([C@H](C)CO)C(=O)c2cc(NC(=O)Nc3ccc(F)cc3)ccc2O[C@@H]1CN(C)Cc1ccc(Cl)c(Cl)c1`, the inhibition is 62.8%.

`COc1ccc(NC(=O)Nc2ccc3c(c2)CC(=O)N([C@@H](C)CO)C[C@@H](C)[C@@H](CN(C)Cc2ccc(C(F)(F)F)cc2)O3)cc1`: the inhibition was 101% (active). On to `C[C@@H]1CN([C@@H](C)CO)C(=O)c2cccc(N(C)C)c2O[C@H]1CN(C)S(=O)(=O)c1cccs1`, for which the inhibition is 22.8%.

Take `C[C@H]1CN([C@@H](C)CO)C(=O)c2cccc(NS(=O)(=O)c3ccccc3)c2O[C@@H]1CN(C)S(=O)(=O)c1cn(C)cn1`: the inhibition was -9.26%.

Take `Cc1noc(C)c1NC(=O)Nc1ccc2c(c1)C(=O)N([C@@H](C)CO)C[C@H](C)[C@@H](CN(C)C(=O)Nc1ccccc1)O2`: the inhibition was -19%. With `COc1ccc(NC(=O)N(C)C[C@@H]2OCCCC[C@@H](C)Oc3ccc(NS(=O)(=O)c4c(C)noc4C)cc3C(=O)N([C@H](C)CO)C[C@@H]2C)cc1`, the inhibition is 7.62%. To `S=C(NCC1CC1)Nc1ccc(Cl)cc1` belongs 34.8%; to `C[C@@H]1CN([C@H](C)CO)C(=O)Cc2cc(NC(=O)Nc3ccc(C(F)(F)F)cc3)ccc2O[C@@H]1CN(C)S(=O)(=O)c1ccccc1`, 31.7%. As for `O=C(c1cc([N+](=O)[O-])ccc1NCc1cccnc1)N1CCOCC1`, the inhibition was -0.79%. Turning to `CC(=O)Oc1ccc(N(C(C)=O)S(=O)(=O)c2ccc(Cl)cc2)cc1`, the inhibition was 42.4%. To `NC(=O)c1c(NC(=O)c2cnn3c(C(F)F)cc(-c4ccccc4)nc23)sc2c1CCCC2` belongs 112% (active); to `CS(=O)(=O)N(CC(=O)Nc1ccc(F)c(F)c1)c1ccccc1F`, -8.09%.

In the case of `C[C@H](CO)N1C[C@H](C)[C@@H](CN(C)Cc2ccc3c(c2)OCO3)Oc2c(NC(=O)C3CCOCC3)cccc2C1=O`, the inhibition is 20.1%. Regarding `C[C@@H]1CN([C@H](C)CO)C(=O)c2cccc(NC(=O)c3nc4ccccc4s3)c2O[C@H]1CN(C)Cc1ccccc1`, the inhibition was 96.6% (active). Consider `COc1ccc(S(=O)(=O)N(C)C[C@H]2Oc3ccc(NS(=O)(=O)c4ccc(C)cc4)cc3CC(=O)N([C@@H](C)CO)C[C@@H]2C)cc1`, for which the inhibition is 16.4%. To `Cc1ccc(N(C(C)C(=O)Nc2ccc(F)c(Cl)c2)S(C)(=O)=O)cc1C` (configuration not stated) belongs 32.7%; to `CCn1c(=O)cc(O)c2ccccc21`, 27.9%. Regarding `Cc1ccnc(NC(c2cccc(Br)c2)c2ccc3ccc(C)nc3c2O)c1` (configuration not stated), the inhibition was 126% (active).
